Assay results taken from PubChem BioAssay (NCI).
Where “and” joins values, the source holds several entries; their conditions need not be identical. Equal entries are not always repeated. Compounds without any hit were thinned out: in the full panel of roughly 83,000, 20% have a hit.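 Values shown are percent growth following 48 h exposure of cells in 96-well plates to a single concentration of compound; below 10 was considered active.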 Calls of active or inactive are those of the source.

How the values were obtained:
Assay in all cases: NCI-60 one-dose screen, 48 h (100 = growth as untreated, 0 = no growth, -100 = all killed)
Settings in all cases: 10 µM unless noted
SK-MEL-2 melanoma = tested on: SK-MEL-2 melanoma
EKVX NSCLC = tested on: EKVX NSCLC
SN12C renal = tested on: SN12C renal
UO-31 renal = tested on: UO-31 renal
TK-10 renal = tested on: TK-10 renal
ACHN renal = tested on: ACHN renal
CAKI-1 renal = tested on: CAKI-1 renal
A498 renal = tested on: A498 renal
CCRF-CEM leukemia = tested on: CCRF-CEM leukemia
MOLT-4 leukemia = tested on: MOLT-4 leukemia
SR leukemia = tested on: SR leukemia
OVCAR-8 ovarian = tested on: OVCAR-8 ovarian
OVCAR-5 ovarian = tested on: OVCAR-5 ovarian
OVCAR-4 ovarian = tested on: OVCAR-4 ovarian
SK-OV-3 ovarian = tested on: SK-OV-3 ovarian
IGROV1 ovarian = tested on: IGROV1 ovarian
OVCAR-3 ovarian = tested on: OVCAR-3 ovarian
HS 578T breast = tested on: HS 578T breast
NCI/ADR-RES ovarian = tested on: NCI/ADR-RES ovarian
RPMI-8226 leukemia = tested on: RPMI-8226 leukemia

Measured: growth

CN(C)CCCn1c2nc(=O)[nH]c(=O)c-2nc2cc(Cl)c(Cl)cc21
active: OVCAR-3 ovarian -20.9%
inactive: SK-MEL-2 melanoma 112% | EKVX NSCLC 103% | SN12C renal 70.5% | UO-31 renal 80.9% | TK-10 renal 80.5% | ACHN renal 87.8% | CAKI-1 renal 79% | A498 renal 92.1% | CCRF-CEM leukemia 45.6% | MOLT-4 leukemia 64.8% | SR leukemia 83.7% | OVCAR-8 ovarian 50% | OVCAR-5 ovarian 125% | OVCAR-4 ovarian 81.8% | SK-OV-3 ovarian 109% | IGROV1 ovarian 54% | HS 578T breast 106% | NCI/ADR-RES ovarian 85.9%

COc1ccc(-c2[nH]c3ccccc3c2-c2ccc(OC)cc2)cc1
active: SR leukemia 6.13%
inactive: SK-MEL-2 melanoma 64.6% | EKVX NSCLC 73.8% | SN12C renal 63.4% | UO-31 renal 67.7% | TK-10 renal 87.4% | ACHN renal 65.3% | CAKI-1 renal 63.2% | A498 renal 45% | MOLT-4 leukemia 49.9% | RPMI-8226 leukemia 24.1% | OVCAR-8 ovarian 86.1% | OVCAR-5 ovarian 62.6% | OVCAR-4 ovarian 61% | SK-OV-3 ovarian 61.7% | IGROV1 ovarian 88.2% | OVCAR-3 ovarian 12.9% | HS 578T breast 49.5% | NCI/ADR-RES ovarian 36.2%

Cc1cnc(C(=O)NNc2nc3sc4c(c3c(=O)[nH]2)C(C)CCC4)cn1 (centres undefined)
active: UO-31 renal 4.88% | CAKI-1 renal 6.98%
inactive: SK-MEL-2 melanoma 24.7% | EKVX NSCLC 23.5% | SN12C renal 26% | TK-10 renal 33.5% | ACHN renal 11.8% | A498 renal 33.9% | CCRF-CEM leukemia 11.8% | MOLT-4 leukemia 15.7% | SR leukemia 21.4% | OVCAR-8 ovarian 15.3% | OVCAR-5 ovarian 34.7% | OVCAR-4 ovarian 22.1% | SK-OV-3 ovarian 16.2% | IGROV1 ovarian 14.5% | OVCAR-3 ovarian 31.5% | HS 578T breast 46.8% | NCI/ADR-RES ovarian 11.7%

CN(Cc1ccccc1)c1nc(Cl)c(C2CC(c3ccc(F)cc3)=NN2C=O)s1 (centres undefined)
inactive: SK-MEL-2 melanoma 116% | EKVX NSCLC 77.9% | SN12C renal 103% | UO-31 renal 76.7% | TK-10 renal 96.2% | ACHN renal 105% | CAKI-1 renal 83.8% | A498 renal 100% | MOLT-4 leukemia 91.9% | SR leukemia 92.2% | RPMI-8226 leukemia 82.5% | OVCAR-8 ovarian 100% | OVCAR-5 ovarian 99.8% | OVCAR-4 ovarian 90.9% | SK-OV-3 ovarian 113% | IGROV1 ovarian 89.4% | OVCAR-3 ovarian 100% | HS 578T breast 97.9% | NCI/ADR-RES ovarian 90.2%

O=C(c1cccc(Br)c1)N1CCN(c2ccnc3cc(Cl)ccc23)CC1
inactive: SK-MEL-2 melanoma 85.7% | EKVX NSCLC 87.5% | SN12C renal 94% | UO-31 renal 63.6% | TK-10 renal 75.8% | ACHN renal 90.6% | CAKI-1 renal 79% | A498 renal 34.1% | MOLT-4 leukemia 87.8% | SR leukemia 118% | RPMI-8226 leukemia 70.7% | OVCAR-8 ovarian 80.2% | OVCAR-5 ovarian 90% | OVCAR-4 ovarian 54.9% | SK-OV-3 ovarian 98.3% | IGROV1 ovarian 90.6% | OVCAR-3 ovarian 86.9% | HS 578T breast 112% | NCI/ADR-RES ovarian 88.1%

COC1/C=C/OC2(C)Oc3c(C)c(O)c4c(O)c(c(C=NOC(c5ccccc5)c5ccccc5)c(O)c4c3C2=O)NC(=O)/C(C)=C/C=C/C(C)C(O)C(C)C(O)C(C)C(OC(C)=O)C1C (centres undefined)
active: SK-MEL-2 melanoma -24.9% | MOLT-4 leukemia 5.43% | SR leukemia -5.09% | RPMI-8226 leukemia 3.28% | SK-OV-3 ovarian -34% | HS 578T breast -5.16%
inactive: EKVX NSCLC 20.4% | SN12C renal 17.3% | UO-31 renal 27.2% | TK-10 renal 30.9% | ACHN renal 20.3% | CAKI-1 renal 14% | A498 renal 58.5% | OVCAR-8 ovarian 24.8% | OVCAR-5 ovarian 38.1% | OVCAR-4 ovarian 15.2% | IGROV1 ovarian 29.8% | OVCAR-3 ovarian 11.9% | NCI/ADR-RES ovarian 28.9%

O=C(/C=C/c1ccccc1)c1cccs1
49.3% (inactive) and 6.44% (active): RPMI-8226 leukemia
inactive: SK-MEL-2 melanoma 105% and 107% | EKVX NSCLC 97.6% and 94.7% | SN12C renal 96.7% and 94.1% | UO-31 renal 88.9% and 94.1% | TK-10 renal 95.5% and 103% | ACHN renal 100% and 110% | CAKI-1 renal 99.9% and 93.7% | A498 renal 94.4% and 91.6% | MOLT-4 leukemia 109% and 96% | SR leukemia 94.9% and 24.1% | OVCAR-8 ovarian 97.5% and 94% | OVCAR-5 ovarian 93.2% and 108% | OVCAR-4 ovarian 97.7% and 87.3% | SK-OV-3 ovarian 104% and 112% | IGROV1 ovarian 104% and 116% | OVCAR-3 ovarian 97% and 117% | HS 578T breast 100% | NCI/ADR-RES ovarian 99.5% and 100%

N=c1ccccn1CCO
inactive: SK-MEL-2 melanoma 104% | EKVX NSCLC 121% | SN12C renal 98.1% | UO-31 renal 85.4% | TK-10 renal 109% | ACHN renal 102% | CAKI-1 renal 106% | A498 renal 89.9% | MOLT-4 leukemia 93.4% | SR leukemia 87.7% | RPMI-8226 leukemia 98.3% | OVCAR-8 ovarian 104% | OVCAR-5 ovarian 99% | OVCAR-4 ovarian 122% | SK-OV-3 ovarian 100% | IGROV1 ovarian 112% | OVCAR-3 ovarian 121% | HS 578T breast 110% | NCI/ADR-RES ovarian 116%

COc1ccc(-c2nc(Cl)c3c(C)nn(-c4ccc(F)cc4)c3n2)cc1
inactive: SK-MEL-2 melanoma 91.9% | EKVX NSCLC 111% | SN12C renal 99% | UO-31 renal 97.3% | TK-10 renal 98% | ACHN renal 106% | CAKI-1 renal 107% | A498 renal 101% | CCRF-CEM leukemia 102% | MOLT-4 leukemia 103% | SR leukemia 103% | OVCAR-8 ovarian 99.2% | OVCAR-5 ovarian 110% | OVCAR-4 ovarian 107% | SK-OV-3 ovarian 102% | IGROV1 ovarian 109% | OVCAR-3 ovarian 106% | HS 578T breast 103% | NCI/ADR-RES ovarian 112%

CN1Cn2c(ccc2C(F)(F)F)C(=O)CS1(=O)=O
inactive: SK-MEL-2 melanoma 105% | EKVX NSCLC 99.2% | SN12C renal 104% | UO-31 renal 82.9% | TK-10 renal 103% | ACHN renal 99.4% | CAKI-1 renal 94.1% | A498 renal 96.1% | CCRF-CEM leukemia 105% | MOLT-4 leukemia 101% | SR leukemia 109% | OVCAR-8 ovarian 108% | OVCAR-5 ovarian 96% | OVCAR-4 ovarian 97.4% | IGROV1 ovarian 104% | OVCAR-3 ovarian 112% | HS 578T breast 106% | NCI/ADR-RES ovarian 103%

c1ccc(Cc2cccc[n+]2C(c2ccccc2)c2ccccc2)cc1
inactive: SK-MEL-2 melanoma 11.6% | EKVX NSCLC 30% | SN12C renal 71.5% | UO-31 renal 82.7% | TK-10 renal 62.9% | ACHN renal 94.7% | CAKI-1 renal 94.4% | A498 renal 90.1% | MOLT-4 leukemia 59.3% | SR leukemia 32.4% | RPMI-8226 leukemia 12.3% | OVCAR-8 ovarian 57.2% | OVCAR-5 ovarian 71.5% | OVCAR-4 ovarian 28.2% | SK-OV-3 ovarian 52.1% | IGROV1 ovarian 62.3% | OVCAR-3 ovarian 44.6% | HS 578T breast 90.6% | NCI/ADR-RES ovarian 104%

N=C(N)c1ccc(-c2ccc(-c3ccc(F)cc3)s2)nc1
inactive: SK-MEL-2 melanoma 101% | EKVX NSCLC 79.3% | SN12C renal 75.3% | UO-31 renal 74.1% | TK-10 renal 108% | ACHN renal 76% | CAKI-1 renal 65.4% | A498 renal 79% | CCRF-CEM leukemia 47.8% | MOLT-4 leukemia 26.3% | OVCAR-8 ovarian 68.9% | OVCAR-5 ovarian 77.6% | OVCAR-4 ovarian 79.7% | SK-OV-3 ovarian 86.3% | IGROV1 ovarian 65.7% | OVCAR-3 ovarian 76.9% | HS 578T breast 84.2% | NCI/ADR-RES ovarian 93.5%
active: SR leukemia 3.85%

CCOC(=O)N(O)c1ccc(/C=C/c2ccccc2)cc1
active: TK-10 renal 4.6% | A498 renal -67.4% and -83.1% | IGROV1 ovarian 8.91% and 1.54%
18.9% (inactive) and 3.82% (active): OVCAR-5 ovarian
inactive: SK-MEL-2 melanoma 66.5% and 53.1% | EKVX NSCLC 91.8% | SN12C renal 66.3% and 62.6% | UO-31 renal 56.2% and 57.4% | ACHN renal 76.2% and 70.3% | CAKI-1 renal 51.7% and 81.4% | CCRF-CEM leukemia 55.2% and 63% | MOLT-4 leukemia 59.4% and 60.9% | SR leukemia 66.7% | OVCAR-8 ovarian 76.7% and 37.1% | OVCAR-4 ovarian 55.8% and 43.5% | OVCAR-3 ovarian 34% and 28% | HS 578T breast 94.4% and 112% | NCI/ADR-RES ovarian 74.7% and 63.2%

C=C1CC[C@@H]2[C@](C)(COC(C)=O)[C@H](OC(C)=O)CC[C@@]2(C)[C@@H]1CC(Nc1ccc(S(=O)(=O)Nc2nccs2)cc1)C1=CCOC1=O (some centres undefined)
active: ACHN renal -46.6% | CCRF-CEM leukemia -27.7% | MOLT-4 leukemia -4.45% | SR leukemia -5.84% | OVCAR-8 ovarian 4.39% | OVCAR-5 ovarian 7.82% | OVCAR-3 ovarian -70.2% | NCI/ADR-RES ovarian 9.2%
inactive: SK-MEL-2 melanoma 28.4% | EKVX NSCLC 73.4% | SN12C renal 15.6% | UO-31 renal 13.5% | TK-10 renal 55% | CAKI-1 renal 55.9% | A498 renal 85% | OVCAR-4 ovarian 38% | SK-OV-3 ovarian 79.9% | IGROV1 ovarian 12.6% | HS 578T breast 51.9%
